Data as given in PubChem BioAssay (NCI).
The panel holds about 83,000 compounds, 20% with a hit somewhere; the sample as a whole holds those more often.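 Results are percent growth after 48 hours of single-concentration exposure. 100 means growth as in untreated cells, lower positive values show inhibition; negative values down to -100 show cell death.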 A number with no mark means an inactive call. Calls of active or inactive are those of the source. Rule for the calls: active = growth percent below 10; inactive = the rest.

Experiments:
Assay in all cases: NCI-60 one-dose screen, 48 h (100 = growth as untreated, 0 = no growth, -100 = all killed)
Settings in all cases: 10 µM unless noted
[1] = tested on: HCT-15 colon
[2] = tested on: HT29 colon
[3] = tested on: SNB-75 CNS
[4] = tested on: SNB-19 CNS
[5] = tested on: U251 CNS
[6] = tested on: PC-3 prostate
[7] = tested on: SK-MEL-5 melanoma
[8] = tested on: UACC-62 melanoma
[9] = tested on: LOX IMVI melanoma
[10] = tested on: SK-MEL-28 melanoma
[11] = tested on: SK-MEL-2 melanoma
[12] = tested on: EKVX NSCLC
[13] = tested on: SN12C renal
[14] = tested on: UO-31 renal
[15] = tested on: TK-10 renal
[16] = tested on: ACHN renal
[17] = tested on: CAKI-1 renal
[18] = tested on: A498 renal
[19] = tested on: CCRF-CEM leukemia
[20] = tested on: MOLT-4 leukemia

SMILES	growth [1]	growth [2]	growth [3]	growth [4]	growth [5]	growth [6]	growth [7]	growth [8]	growth [9]	growth [10]	growth [11]	growth [12]	growth [13]	growth [14]	growth [15]	growth [16]	growth [17]	growth [18]	growth [19]	growth [20]
CC[C@]12C=CCN3CC[C@@]4(c5cc(NC(=O)CCC(=O)O[C@H]6CC[C@H]7[C@@H]8CCC9=CC(=O)CC[C@@H]9[C@H]8CC[C@]67C)c(OC)cc5N(C)[C@H]4[C@@](O)(C(=O)OC)[C@@H]1OC(C)=O)[C@@H]32	62.2%	62.8%	68.6%	85%	74.1%	53.6%	43.8%	64.1%	84.7%	91.7%	81.9%	73.4%	81.5%	53.6%	97.4%	87.2%	67.8%	71.6%	62.7%	40.3%
C[C@H]1[C@H]2[C@H]3CC[C@@H]4[C@@]5(C)CC[C@H](O)C(C)(C)[C@@H]5CC[C@@]4(C)[C@]3(C)CC[C@]23CO[C@]1(C)[C@@H](C(=O)/C=C\c1ccco1)C3	106%	98.1%	78.4%	75.3%	69.4%	92.7%	8.55% (active)	7.16% (active)	89%	36.7%	9.51% (active)	105%	101%	77%	97.4%	44.3%	55.8%	–	101%	–
c1ccc(Cn2cnc3ccc(-c4nc(-c5ccc6c(c5)ncn6C5CCCCC5)cn5ccnc45)cc32)cc1	-9.03% (active)	-48.7% (active)	-67.4% (active)	19.6%	-22.8% (active)	-39.5% (active)	-84% (active)	-31.2% (active)	-87% (active)	0.441% (active)	-36.7% (active)	-12.3% (active)	-35.4% (active)	-51.4% (active)	5.2% (active)	19.9%	43.3%	-71.8% (active)	5.6% (active)	4.39% (active)
COc1cc2c3c(c4c5ccccc5[nH]c4c2c(OC)c1OC)C(=O)N(CCN1CCOCC1)C3=O	50%	34.2%	86.4%	51.9%	51.8%	48.4%	54.7%	43.3%	45%	99.2%	73.9%	91.2%	47.8%	52.4%	76.2%	35.2%	40.9%	54.1%	23.1%	6.55% (active)
C/C(=N\NC(=O)CSc1nc2ccccc2c(=O)n1Cc1ccc(S(N)(=O)=O)cc1)c1ccc(F)cc1	96.9%	94.7%	98.5%	102%	103%	102%	105%	102%	97.6%	117%	111%	90.9%	101%	84.5%	102%	105%	95%	–	106%	107%
CN(C)CCC(=O)c1ccc([N+](=O)[O-])cc1	103%	96.7%	90.9%	107%	105%	93.6%	99%	98.6%	111%	104%	109%	106%	99.1%	85.9%	98.2%	110%	96.3%	88.4%	97.2%	112%
C=C1C(=O)O[C@H]2[C@H]1CC/C(CNS(=O)(=O)c1cccc3ccccc13)=C\CC[C@@]1(C)O[C@@H]21	-25% (active)	-3.2% (active)	66.5%	67.2%	53.1%	45.7%	41.4%	29%	14.3%	2.74% (active)	59.4%	59.4%	11.9%	21.9%	8.61% (active)	3.67% (active)	34.5%	70.9%	1.32% (active)	6.51% (active)
COc1ccc(CC(C)=C(c2ccc(OCCN3CCCCCC3)cc2)c2ccc(OCCN3CCCCCC3)cc2)cc1	-95.9% (active)	-85% (active)	-92.9% (active)	-95% (active)	-91.4% (active)	-87.2% (active)	-97.9% (active)	-97.1% (active)	-100% (active)	-99.1% (active)	-82.2% (active)	-93.6% (active)	-92.4% (active)	-98.8% (active)	-87.3% (active)	-100% (active)	-92.5% (active)	–	-57.9% (active)	-67.5% (active)
CC1(C)NCCC[C@]2(C)[C@H]3CC[C@@H]4[C@H]5[C@H](C(=O)/C=C/c6ccco6)CC[C@]5(CO)CC[C@@]4(C)[C@]3(C)CC[C@@H]12	59.1%	106%	83%	94.2%	82%	62.4%	93.4%	87.8%	74.8%	104%	117%	101%	82.1%	67.3%	9.01% (active)	99.6%	76.1%	–	74.6%	–
CCN(c1ccccc1)S(=O)(=O)c1cc([N+](=O)[O-])ccc1Cl	75.7%	63%	66.2%	85%	59.2%	76.8%	45.3%	57.5%	52.4%	88.8%	46.2%	88.3%	60.7%	53.9%	107%	79.9%	48.1%	–	52%	–
COc1ccc(C(=O)c2cc(C)c(OC)c(C)c2)c(OC)c1OC(=O)C(Cl)Cl	3.34% (active)	22.4%	56.3%	22.2%	13.5%	19.1%	-20.8% (active)	29.3%	20.3%	53.3%	24.4%	58.4%	30.1%	35.3%	50.9%	18.3%	39.8%	–	11.1%	20.7%
C=C(C)[C@@H]1CC[C@]2(C(=O)N3CCN(C)CC3)CC[C@]3(C)[C@H](CC[C@@H]4[C@@]5(C)CC[C@H](OCCC#N)C(C)(C)[C@@H]5CC[C@]43C)[C@@H]12	90.6%	27.6%	99.5%	95.9%	43.9%	72.2%	94.8%	110%	53.5%	112%	97.7%	101%	90.7%	81.8%	106%	103%	99.8%	–	23%	59.7%
O=C(c1ccccc1)N1N=C(c2ccc(-n3ccc(C(F)(F)F)n3)c(F)c2)CC1c1ccc[nH]1 (stereo not drawn)	100%	98.8%	98.4%	99.1%	98.5%	101%	103%	101%	101%	111%	102%	100%	101%	90.4%	99.2%	110%	98.3%	–	105%	98.8%
O=C(/C=C/c1ccc(Cl)cc1)c1ccc(NC(=O)N2CCN(c3cc4c(cc3F)c(=O)c(C(=O)O)cn4C3CC3)CC2)cc1	96.4%	89.3%	92.1%	87.6%	92.4%	97.7%	93.6%	76.1%	6.5% (active)	99.2%	98.2%	98.4%	86.4%	80.2%	107%	101%	82.7%	–	72.2%	92.1%
COc1ccc(Cc2cnc(NC(=O)c3ccc4c(c3)OCCO4)s2)cc1	7.26% (active)	2.59% (active)	17.9%	37.7%	12.3%	23.4%	-39.3% (active)	48.1%	29.3%	68.6%	39.3%	37.7%	30.7%	54.8%	41%	27.9%	27.8%	-6.31% (active)	13.5%	11.6%
